Data on 34 molecules can be found in PubChem BioAssay (NCATS).

Values joined by “and” are separate entries in the source; they are usually repeats but may differ in a detail not shown here. Identical values can stand only once. Records with an inconclusive call do not appear. Active and inactive are the calls of the source. Calls follow the shape of the dose curve; as a rule, active = well fitted inhibition curve with a large enough effect; inconclusive = small, poorly fitted or top-dose-only effect; inactive = flat fitted curve, though single readings scatter.
% is scaled to controls: 0 for no effect and ±100 for the full control effect; potency is read from the fitted curve at half-maximal effect.

The first assay relates to CRL-7250. Description: Cytotoxic Profiling of Annotated Libraries Using Quantitative High-Throughput Screening (AID 1296008). Also: nearly all actives have a fitted effect of over 60% in size. Conditions: Five cell lines viability, CellTiter-Glo ATP luminescence, 48-72 h; max response: active compounds read low. In short, it runs like this:
(§1)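 Cells exposed to compounds for 48 or 72 hr at 37 degrees Celsius. Viability read as ATP-coupled luminescence with CellTiter-Glo after 10 min at room temperature.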
A general note: Cellular ATP, detected with luciferase, serves as a proxy for viable cell number.
As for `COC(=O)[C@H]1[C@H]2C[C@@H]3c4[nH]c5cc(OC)ccc5c4CCN3C[C@H]2C[C@@H](OC(=O)c2cc(OC)c(OC)c(OC)c2)[C@@H]1OC`, the max response was 0.615% (inactive) and 0.375% (inactive).

In the case of `OCCN1CCN(CCCN2c3ccccc3C=Cc3ccccc32)CC1`, the outcome was inactive. Consider `C[C@]12CCC(=O)C=C1CC[C@@H]1[C@@H]2CC[C@@]2(C)[C@H]1CC[C@]2(O)C(=O)CO`, for which the max response was -9.98% (inactive). `CCCC(C(=O)OCCN(CC)CC)(c1ccccc1)c1ccccc1`: the max response was -17.9% (inactive). For `CCn1ccnc1CC1COc2ccccc2O1` (stereo not drawn), the max response is -3.72% (inactive). Regarding `CN1CCN(C2=Nc3ccccc3Oc3ccc(Cl)cc32)CC1`, the molecule was called inactive. With `CN(C)CCOC(=O)COc1ccc(Cl)cc1`, the max response was -13.3% (inactive). Turning to `C=CCc1ccccc1OCC(O)CNC(C)C` (stereo not drawn), the max response is -1.4% (inactive).

For the molecule `NC(N)=N/N=C/c1c(Cl)cccc1Cl`, the max response was 3.75% (inactive).

With `CCCCNc1ccc(C(=O)OCCN(C)C)cc1`, the max response is 3.25% (inactive).

In the case of `c1cnc(N2CCN(Cc3ccc4c(c3)OCO4)CC2)nc1`, the max response is -1.35% (inactive). For the molecule `OC(CCN1CCCCC1)(c1ccccc1)C1CCCCC1` (stereo not drawn), the outcome was inactive. As to `CN(C)CCCN1c2ccccc2Sc2ccccc21`, the max response is 0.274% (inactive). As for `CCCN1C[C@H](CSC)C[C@@H]2c3cccc4[nH]cc(c34)C[C@H]21`, the max response is -3.21% (inactive) and -8.84% (inactive).

Take `Brc1c(NC2=NCCN2)ccc2nccnc12`: the max response was -13% (inactive). Still for that read-out and setting: next, `COc1cc(C(=O)OCCCN2CCCN(CCCOC(=O)c3cc(OC)c(OC)c(OC)c3)CC2)cc(OC)c1OC`: -12.1% (inactive); `CCC(=O)c1ccc2c(c1)N(CCCN(C)C)c1ccccc1S2`: -1.9% (inactive).

With `CCN(CC)CCCN(c1ccccc1)C1Cc2ccccc2C1`, the max response is 2.42% (inactive).

For `CC(=O)[C@]1(O)Cc2c(O)c3c(c(O)c2[C@@H](O[C@H]2C[C@H](N)[C@H](O)[C@H](C)O2)C1)C(=O)c1ccccc1C3=O`, the Potency is 0.237 µM (active). As for `CC(=O)[C@@]1(O)CC[C@H]2[C@@H]3CCC4=CC(=O)CC[C@]4(C)[C@H]3CC[C@@]21C`, the molecule was classed as inactive.

Take `O=c1[nH]c(=O)n([C@H]2C[C@H](O)[C@@H](CO)O2)cc1Br`: the max response was 0.0744% (inactive). The same measure, in the same setting: next, `COc1ccc(CCN(C)CCCC(C#N)(c2cc(OC)c(OC)c(OC)c2)C(C)C)cc1OC` (stereo not drawn): -12.1% (inactive). As for `C[n+]1cc2c3c(ccc2c2ccc4cc5c(cc4c21)OCO5)OCO3`, the Potency was 1.84 µM (active). `Nc1nc(N)c2nc(-c3ccccc3)c(N)nc2n1`: the max response is -19.7% (inactive).

For the molecule `COc1ccc(CN(CCN(C)C)c2ccccn2)cc1`, the max response was 1.58% (inactive). On to `CC(N=C(NC#N)Nc1ccncc1)C(C)(C)C` (stereo not drawn), for which the outcome was inactive. On to `CCOC(=O)C1=C(C)NC(C)=C(C(=O)OC)C1c1cccc([N+](=O)[O-])c1` (stereo not drawn), for which the molecule was classed as inactive. Turning to `CCCCNc1c(C(=O)OCC)c(C)nc2c1cnn2CC`, the max response was -21.3% (inactive).

Regarding `CNCCC(Oc1ccccc1OC)c1ccccc1` (stereo not drawn), the max response is -0.295% (inactive). In the case of `CCCCCCCC/C=C\CCCCCCCC(=O)NCc1ccc(O)c(OC)c1`, the max response is -0.832% (inactive).

For `O=C(CCCN1CCC(O)(c2cccc(C(F)(F)F)c2)CC1)c1ccc(F)cc1`, the max response was -19.1% (inactive). With `CN1C[C@H](C(=O)N[C@]2(C)O[C@@]3(O)[C@@H]4CCCN4C(=O)[C@H](Cc4ccccc4)N3C2=O)C[C@@H]2c3cccc4[nH]cc(c34)C[C@H]21`, the molecule was called inactive.

Consider `CN(C)CC/C=C1\c2ccccc2COc2ccccc21`, for which the max response is -15.2% (inactive).

On to `NC(N)=NC(=O)Cc1c(Cl)cccc1Cl`, for which the max response was -2.41% (inactive).

A further assay deals with HEK293. The description is as above. The note with it: Five cell lines viability, CellTiter-Glo ATP luminescence, 48-72 h; max response: active compounds read low. In short, it runs like this:
as §1
Regarding `CN(C)CCOC(=O)COc1ccc(Cl)cc1`, the max response was 2.83% (inactive). For the molecule `NC(N)=N/N=C/c1c(Cl)cccc1Cl`, the Potency was 18.8 µM (active). As to `CCCCNc1ccc(C(=O)OCCN(C)C)cc1`, the max response was -4% (inactive).

Consider `Brc1c(NC2=NCCN2)ccc2nccnc12`, for which the max response was -12.5% (inactive). Regarding `COc1cc(C(=O)OCCCN2CCCN(CCCOC(=O)c3cc(OC)c(OC)c(OC)c3)CC2)cc(OC)c1OC`, the Potency is 21.1 µM (active). Still for that read-out and setting: next, `CC(=O)[C@]1(O)Cc2c(O)c3c(c(O)c2[C@@H](O[C@H]2C[C@H](N)[C@H](O)[C@H](C)O2)C1)C(=O)c1ccccc1C3=O`: 0.0335 µM (active); `C[n+]1cc2c3c(ccc2c2ccc4cc5c(cc4c21)OCO5)OCO3`: 1.16 µM (active). For `CN1C[C@H](C(=O)N[C@]2(C)O[C@@]3(O)[C@@H]4CCCN4C(=O)[C@H](Cc4ccccc4)N3C2=O)C[C@@H]2c3cccc4[nH]cc(c34)C[C@H]21`, the Potency was 10.6 µM (active).

`NC(N)=NC(=O)Cc1c(Cl)cccc1Cl`: the Potency is 8.41 µM (active).
